Measured values published in paper PMC4336329 (PLoS ONE, 2015).
Out of some 310,000 compounds screened, about 14,000 (4.5%) showed an effect of 50% or more. The effect is printed as a negative number. The sample as a whole holds a higher share of strong results than the screen did.

Target: human ether-à-go-go-related gene (hERG) potassium channel (human, UniProt Q12809)
Assay: primary screen, population patch clamp on CHO cells stably expressing hERG; higher = less effect of the substance
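Note: peak tail current of the secondary pulse compared with the same well before compound.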

human ether-à-go-go-related gene (hERG) potassium channel, sequence (Q12809 whole entry, looked up): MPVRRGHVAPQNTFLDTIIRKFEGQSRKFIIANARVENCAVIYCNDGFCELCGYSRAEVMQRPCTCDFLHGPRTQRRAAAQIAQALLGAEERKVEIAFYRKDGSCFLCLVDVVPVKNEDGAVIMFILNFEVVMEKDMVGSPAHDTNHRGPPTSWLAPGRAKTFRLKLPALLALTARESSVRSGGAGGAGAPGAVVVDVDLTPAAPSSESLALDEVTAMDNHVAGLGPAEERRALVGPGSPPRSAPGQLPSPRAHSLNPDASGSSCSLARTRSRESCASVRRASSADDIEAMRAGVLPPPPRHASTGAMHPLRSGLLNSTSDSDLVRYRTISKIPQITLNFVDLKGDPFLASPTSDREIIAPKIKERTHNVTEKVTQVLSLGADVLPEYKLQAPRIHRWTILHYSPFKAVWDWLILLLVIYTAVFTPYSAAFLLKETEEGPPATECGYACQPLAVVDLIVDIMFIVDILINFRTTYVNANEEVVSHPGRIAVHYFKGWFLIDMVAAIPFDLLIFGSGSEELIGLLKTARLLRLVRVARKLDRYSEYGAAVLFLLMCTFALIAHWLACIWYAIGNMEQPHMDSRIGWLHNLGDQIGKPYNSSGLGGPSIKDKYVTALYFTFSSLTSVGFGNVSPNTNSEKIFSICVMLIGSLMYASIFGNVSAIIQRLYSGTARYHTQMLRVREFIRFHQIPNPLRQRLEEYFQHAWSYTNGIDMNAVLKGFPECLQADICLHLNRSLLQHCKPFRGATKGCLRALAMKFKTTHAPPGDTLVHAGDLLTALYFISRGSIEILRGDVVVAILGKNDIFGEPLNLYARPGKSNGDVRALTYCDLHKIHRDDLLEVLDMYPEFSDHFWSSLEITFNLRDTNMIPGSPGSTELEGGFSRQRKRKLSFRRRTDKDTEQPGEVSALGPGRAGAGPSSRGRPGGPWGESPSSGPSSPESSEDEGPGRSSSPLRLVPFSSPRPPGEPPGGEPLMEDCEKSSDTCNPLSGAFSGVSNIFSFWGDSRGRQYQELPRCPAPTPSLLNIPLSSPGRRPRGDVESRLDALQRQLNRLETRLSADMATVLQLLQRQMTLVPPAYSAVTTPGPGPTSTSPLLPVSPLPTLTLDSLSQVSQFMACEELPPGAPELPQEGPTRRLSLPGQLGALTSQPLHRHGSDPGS

Compound	hERG current change (%, negative = inhibition) at 10uM
Cc1ccc(-c2nn(-c3cccc(F)c3)cc2CNCc2cccnc2)o1	-51.6%
NC(=O)C1CCN(C2CC(=O)N(Cc3cccs3)C2=O)CC1 (stereo not shown)	0.931%
COCCn1c(SCC(=O)NCc2ccc3c(c2)OCO3)nc2ccccc2c1=O	-42.4%
CC(COc1ccc(/C=C/c2ccccc2)cc1)[N+](C)(C)C.[I-] (stereo not shown)	-9.04%
CSc1ccccc1C(=O)N1CCCC(CNC(=O)c2ccc(F)cc2)C1 (stereo not shown)	15.3%
CCCOC(=O)c1ccc(Nc2nc(C)cc(=O)[nH]2)cc1	3.46%
Fc1ccc(-c2[nH]ncc2CN2CCN(c3ccc(F)cc3)CC2)cc1	-44.5%
COc1cccc(-n2nnnc2SCC(=O)NCCc2ccccc2)c1	-20.8%
COc1ccccc1N1CCN(CC(O)COc2ccc(C)c(C)c2)CC1.Cl (stereo not shown)	-55.9%
Cc1cccc(CSc2nc3ccncc3n2CC(=O)Nc2cc(C)cc(C)c2)c1	9.09%
CSc1nc(C)c(Oc2ccccc2)c(=O)n1C	5.82%
O=C(N/N=C\c1cccc(Cl)c1)c1ccc(Cn2cccn2)o1	-71.2%
Cc1ccc(N2C(=O)CC(N3CCN(c4ccccn4)CC3)C2=O)cc1 (stereo not shown)	-6.04%
CCOc1ccc(CN2CCN(Cc3c[nH]c4ccccc34)CC2)cc1.O=C(O)C(=O)O	-84.4%
COc1ccccc1OCC(O)CO (stereo not shown)	12.4%
CCOC(=O)N1CCN(C(=O)CSc2nnc(COc3ccc(Cl)cc3)o2)CC1	-37.8%
CCCCN(CCCC)CCCNC(=O)C12CN(Cc3ccccc3)CC1C(c1cccc([N+](=O)[O-])c1)=NO2 (stereo not shown)	-80.6%
Cc1c(NC(=O)C(c2ccccc2)c2ccccc2)cccc1C(=O)O	16%
CN(CCN1CCOCC1)Cc1nc(-c2ccc(Cl)cc2)no1	-28.1%
COc1ccccc1CCC(=O)N1CCC(n2nccc2NC(=O)C2CCOC2)CC1 (stereo not shown)	23.1%
CC(CN1CCCC1)OC(=O)c1ccc(F)cc1.Cl (stereo not shown)	-10.1%
Cc1cccc(NC(=O)c2sc3nc4c(c(-c5cccs5)c3c2N)CN(C)CC4)c1	-51.6%
O=c1[nH]c(=O)n(-c2cccc(F)c2)c(O)c1/C=C1\C=Nc2ccccc21	14%
COc1cc(NC(=O)NS(=O)(=O)c2ccc(C)cc2)cc(OC)c1	-1.04%
COc1ccc(CCNCC(O)c2ccccc2)cc1.O=C(O)C(=O)O (stereo not shown)	-11.4%
CCN(CC(=O)NCc1ccc(Cl)cc1)C(=O)CSCC(=O)Nc1ccc(OC)cc1	-66.7%
O=C(COc1ccc(Cl)cc1)NC1CCSC1=O (stereo not shown)	-16.8%
COCCNC(=O)c1ccc(CSCc2cccc(Cl)c2)o1	-7.69%

Compound	hERG current change (%, negative = inhibition) at 10uM
Cc1oc(-c2ccc(Cl)cc2)nc1CS(=O)CC(=O)NCCCN1CCOCC1 (stereo not shown)	-3.95%
O=c1[nH]c(Cl)ccc1CN1CCOCC1	14.5%
CCc1c(C)nc2cc(-c3cc(OC)cc(OC)c3)nn2c1N1CCN(CCN2CCOCC2)CC1	-33.5%
O=C(Nc1ccc(NC(=O)c2ccc3c(c2)OCO3)cc1)c1cccc(Cl)c1	24.9%
Cc1c(NC(=O)C2CC(c3ccc(F)cc3)=NO2)c(=O)n(-c2ccccc2)n1C (stereo not shown)	-3.93%
COc1ccc(C(=O)Nc2ccc(N3CCCCC3)cc2)cc1Br	-8.48%
O=C1c2ccccc2S(=O)(=O)c2cc(C(=O)N3CCN(c4ccccc4)CC3)ccc21	-25%
O=C(NCC(=O)N1CCN(S(=O)(=O)c2ccccc2F)CC1)c1ccc2ccccc2c1	-12.2%
CCOc1ccc(C(=O)N2CCCC(c3nc(-c4cccs4)no3)C2)cc1 (stereo not shown)	-46.9%
CN(C)CCCN1C(=O)CSC1c1ccc([N+](=O)[O-])cc1.Cl (stereo not shown)	-46%
COC(=O)[C@H](CCSC)NC(=O)c1cc2c(cn1)[nH]c1ccccc12	0.117%
Br.C=CCN1CCc2c(cc(O)c(O)c2Cl)C(c2ccccc2)C1 (stereo not shown)	-41%
COc1cccc(OC)c1C(=O)NC(=S)N1CCOCC1	17.2%
CCOCCCN(C)C1CCN(C(=O)c2oc3ccccc3c2NC(=O)Cc2ccc([N+](=O)[O-])cc2)CC1	-81.5%
COc1ccc(N2CCN(C(=O)C(=O)c3c(C)[nH]c4ccccc34)CC2)cc1	-14.1%
Cc1ccc(S(=O)(=O)NCc2ccc(C(=O)N3CCN(c4ccc([N+](=O)[O-])cc4)CC3)cc2)cc1	-70.7%
CC(=O)c1ccc(NC(=O)CN2CCC(NC(=O)C3CCCCC3)CC2)cc1	-6.72%
COc1ccccc1C(CNC(=O)c1cccc(NS(=O)(=O)c2ccc(C)c(F)c2)c1)N(C)C (stereo not shown)	-42.5%
COc1cc(C(CCN2CCN(c3ccccc3)CC2)c2c(OC)cc(OC)c3c(C)cc(=O)oc23)cc(OC)c1OC (stereo not shown)	-6.01%
Br.N=c1n(CCc2ccccc2)c2ccccc2n1Cc1ccccc1F	-62.6%
CC1=C(C)CC(C(=O)Nc2cccc(Cl)c2)C(C(=O)O)C1 (stereo not shown)	9.8%
CCN(CC)c1ccc(NC(=S)NCC2CCCO2)cc1 (stereo not shown)	7.83%
CCN1CCN(c2ncnc3sc(C(=O)Nc4ccccc4F)c(C)c23)CC1	-67%
Cc1noc(C)c1COC(=O)C1COc2ccccc2O1 (stereo not shown)	15.2%
C/C(=N\Nc1ncc(Cl)cc1Cl)c1ccc(C#N)cc1	-4.88%
C=C1CCC[C@]2(C)C[C@H]3OC(=O)C(CN4CCOCC4)[C@H]3C[C@@H]12 (stereo partly shown)	17.7%
O=C(O)/C=C/c1cnc2ccccc2c1	19.1%
